# From PubChem BioAssay (Tox21)
# Inconclusive results are not listed. Activity calls are given as the source filed them. The call rests on the fitted dose curve; in most records, active means well fitted cell-killing curve with a large enough effect in the repeat runs; inconclusive means weak or mixed curves, or effect the other way; inactive means no such curve, though single readings can be large or run the other way.
# Assay: qHTS assay to identify small molecule agonists of the vitamin D receptor (VDR) signaling pathway - cell viability counter screen (AID 743224); further: nearly all actives have a fitted effect of over 50% in size
# Conditions: VDR-bla HEK293T viability, CellTiter-Glo luminescence, 16 h; series mostly up to 62.6 µM; activity change, negative = cytotoxicity: at the top concentration
# In short: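 Counter screen run in the same wells as the VDR-bla reporter assay: CellTiter-Glo luminescence, 30 min at room temperature, after 16 h compound treatment at 37C of cells pre-plated for 4 h.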
# On the % scale 0 is the no-effect control and ±100 the full control effect.
row,Compound,"activity change, negative = cytotoxicity"
1,Cc1ccc(NC=O)c(C)c1,9.69% (inactive)
2,CC(CN=Cc1ccccc1O)N=Cc1ccccc1O (stereo not drawn),1.69% (inactive)
3,CCC(C)CCCC(C)(C)O (stereo not drawn),11.2% (inactive)
4,CO[C@@H]1[C@@H](O[C@@H]2O[C@H](C)[C@@H](O[C@H]3C[C@@](C)(O)[C@@H](O)[C@H](C)O3)[C@H](N(C)C)[C@H]2O)[C@@H](CC=O)C[C@@H](C)[C@@H](O[C@@H]2CC[C@H](N(C)C)[C@@H](C)O2)/C=C/C=C/C[C@@H](C)OC(=O)C[C@H]1OC(C)=O,-6.41% (inactive)
5,CC(=O)Nc1ccccc1O,-7.83% (inactive)
6,CCCCOC(=O)C(C)Oc1ccc(Oc2ccc(C(F)(F)F)cn2)cc1 (stereo not drawn),19.9% (inactive)
7,C=CC(O)CCCCC (stereo not drawn),15.5% (inactive)
8,CC(=O)OCC(=O)[C@@]1(O)CC[C@H]2[C@@H]3CCC4=CC(=O)C=C[C@]4(C)[C@@]3(F)[C@@H](O)C[C@@]21C,-0.353% (inactive)
9,O=C(O)CNc1ccccc1,-19.7% (inactive)
10,O=C(Nc1ccccc1)c1cc([N+](=O)[O-])ccc1Cl,9.81% (inactive)
11,C=CC(C)CCC=C(C)C (stereo not drawn),-2.53% (inactive)
12,CC1=C(C)C(=O)C(CCCCC#CCCCC#CCO)=C(C)C1=O,-1.97% (inactive)
13,CCCCCCCCC(=O)OCC(C)OC(=O)CCCCCCCC (stereo not drawn),5.39% [at 81.1 µM] (inactive)
14,Cc1cc(C)n(CO)n1,6.65% (inactive)
15,OCCCO,0.339% [at 81.1 µM] (inactive)
16,CCCCOC(=O)CC#N,-24.5% [at 81.1 µM] (inactive)
17,CCN(CCCCOC(=O)c1ccc(OC)c(OC)c1)C(C)Cc1ccc(OC)cc1 (stereo not drawn),-16.8% (inactive)
18,C[C@H](CN1CCCC1)C(=O)c1ccc(C(F)(F)F)cc1,5.19% (inactive)
19,CC(C)Oc1ccccc1O,15% (inactive)

row,Compound,"activity change, negative = cytotoxicity"
1,FC1(F)C(F)(F)C(F)(F)C2(F)C(F)(C1(F)F)C(F)(F)C(F)(F)C1(F)C(F)(F)C(F)(F)C(F)(F)C(F)(F)C12F (stereo not drawn),15.1% (inactive)
2,CCCCCCCCCCCCSC#N,-16.9% (inactive)
3,CNc1ccccc1,4.1% (inactive)
4,CC(C)(C(=O)O)c1ccc(C(O)CCCN2CCC(C(O)(c3ccccc3)c3ccccc3)CC2)cc1 (stereo not drawn),8.66% (inactive)
5,CCCCC(CC)COCCC#N (stereo not drawn),-0.695% (inactive)
6,O=C1OC(=O)C2CC=CCC12 (stereo not drawn),4% [at 81.1 µM] (inactive)
7,C=CCCC,-1.53% [at 81.1 µM] (inactive)
8,C=C(C)C(=O)OCCCCCCCCCCOC(=O)C(=C)C,2.46% (inactive)
9,CC(O)CN (stereo not drawn),10.4% (inactive)
10,COC(=O)C(C)(C)C,11.4% [at 81.1 µM] (inactive)
11,Nc1cccc2c(=O)[nH][nH]c(=O)c12,21.5% [at 81.1 µM] (inactive)
12,Cc1cc(N)n(-c2ccccc2)n1,0.424% (inactive)
13,CC[C@H](NC(C)C)[C@H](O)c1ccc(O)c2[nH]c(=O)ccc12,19.2% (inactive)
14,NC(=O)c1ccccc1C(N)=O,-12.8% [at 81.1 µM] (inactive)
15,O=Cc1ccc(Cl)c([N+](=O)[O-])c1,-0.53% (inactive)
16,O=C(OCCOCCOCCOC(=O)c1ccccc1)c1ccccc1,-0.625% (inactive)
17,CCCN(C1CCN(C(=O)C2CCNCC2)CC1)[C@@H]1CCc2ccc(OC)cc2C1,-24.8% (inactive)
18,CC1(C)CC(=O)CC(C)(C)N1,-1% (inactive)
19,CO[C@@H]1COCC[C@@H]1N[C@@H]1CC[C@@](C(=O)N2CCc3ncc(C(F)(F)F)cc3C2)(C(C)C)C1,-0.758% (inactive)
